High-throughput results deposited in PubChem BioAssay by several laboratories.
This is a sample that favours compounds with a hit; in the whole collection about 4.3% have one here.
TRPM1 prom inh: MITF TRPM1 promoter inhibition in SK-MEL-5 cells; SK-MEL-5 TRPM1 promoter luciferase, 24 h; inhibition, % at 12.5 µM; 0.83% of 330,000 active;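 active = mean inhibition across replicates of 60% or more, whatever share of single replicates reaches that level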
HIF-2a inh: blocks HIF-2a reporter activity. 786-0 RCC cells HIF-2a reporter, luciferase luminescence, overnight. inhibition, % at 18.8 µM. 0.72% of 360,000 active;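 active = inhibition of the luminescence signal of 40% or more relative to plate controls, in a single-dose primary screen at 18.75 µM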
CF NFkB inh: inhibitors of cystic fibrosis induced NF-kB; KKLEB NF-kB-GFP reporter, PAF-induced, GFP fluorescence overnight; inhibition, % at 5 µM; 0.86% of 360,000 active;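 active = at least 50% inhibition at 5 µM, scaled per plate between neutral and stimulator controls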;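 also: PAF is a Pseudomonas aeruginosa culture filtrate used as stimulus; plate controls were PAF-stimulated DMSO wells for no effect and unstimulated DMSO wells for full effect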
CHOP inhibitor: CHOP inhibition in unfolded protein response; inhibition, % at 10 µM; 3.8% of 220,000 active; AID 2732; CHO-K1 CHOP-promoter luciferase, tunicamycin-induced, 15-18 h;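 active = compounds that reduced the stress-induced luciferase reporter signal by more than about 70% of percent inhibition, limit read from the data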;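 also: 0% = tunicamycin plus vehicle and 100% = wells without tunicamycin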
KKLEB cytotox: CF airway cell cytotoxicity counter-screen; KKLEB CF airway cells viability, ATPlite luminescence, overnight; hits give low values; cells stimulated with P. aeruginosa culture filtrate; activity change (cytotoxicity), % at 5 µM; 0.36% of 360,000 active;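 active = corrected activity change at or below -50% at 5 µM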
Peg3 promoter: Peg3 promoter activity inhibition | 1.7% of 360,000 active | AID 588405 | inhibition, % at 20 µM | HeLa PEG-Prom luciferase reporter, luminescence, overnight;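 active = inhibition of at least 50% at 20 µM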
Mdm2 MdmX conf: confirmation of inhibitors of human Mdm2/MdmX interaction, set 2 | SaOS-2 split-luciferase Mdm2/MdmX complementation, luminescence | shares compounds with HIF-2a inh | 99% of 740 active | inhibition, % at 8 µM;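 active = mean inhibition of the luminescence signal across two replicates at or above 26 percent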
Target sequence (O15151 whole entry, looked up): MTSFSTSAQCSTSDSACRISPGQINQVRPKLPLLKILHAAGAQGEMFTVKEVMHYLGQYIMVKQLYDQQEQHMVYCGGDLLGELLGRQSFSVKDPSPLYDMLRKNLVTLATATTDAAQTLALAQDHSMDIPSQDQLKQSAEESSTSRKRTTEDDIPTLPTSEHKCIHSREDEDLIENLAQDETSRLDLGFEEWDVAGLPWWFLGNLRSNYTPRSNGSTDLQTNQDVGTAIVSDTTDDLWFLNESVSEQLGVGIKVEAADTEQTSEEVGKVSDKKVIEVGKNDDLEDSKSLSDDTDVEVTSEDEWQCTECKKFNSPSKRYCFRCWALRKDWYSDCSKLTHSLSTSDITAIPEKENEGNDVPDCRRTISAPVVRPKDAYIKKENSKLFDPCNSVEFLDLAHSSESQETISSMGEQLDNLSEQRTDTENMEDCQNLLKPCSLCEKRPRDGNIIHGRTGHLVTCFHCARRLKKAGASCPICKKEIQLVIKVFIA
Target sequence (Q00987 whole entry, looked up): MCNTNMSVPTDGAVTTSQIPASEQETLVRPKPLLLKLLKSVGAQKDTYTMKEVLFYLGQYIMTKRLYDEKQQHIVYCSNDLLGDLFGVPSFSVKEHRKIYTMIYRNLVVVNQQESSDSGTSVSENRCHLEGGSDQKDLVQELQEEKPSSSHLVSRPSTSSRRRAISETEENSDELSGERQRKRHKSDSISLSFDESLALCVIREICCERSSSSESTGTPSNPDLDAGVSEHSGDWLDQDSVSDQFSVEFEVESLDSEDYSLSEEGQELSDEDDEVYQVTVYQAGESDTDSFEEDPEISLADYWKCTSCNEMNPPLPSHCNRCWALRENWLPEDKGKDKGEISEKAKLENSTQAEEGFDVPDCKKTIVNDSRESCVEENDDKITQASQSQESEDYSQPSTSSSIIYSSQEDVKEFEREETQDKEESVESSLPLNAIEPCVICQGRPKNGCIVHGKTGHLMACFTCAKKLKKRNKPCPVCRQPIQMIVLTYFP
HIF-2a conf: confirmation of HIF-2a inhibitors; 786-0 RCC cells, HIF-2a luciferase reporter luminescence, overnight; inhibition, % at 18.8 µM; shares compounds with HIF-2a inh; 56% of 1,800 active;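 active = mean inhibition across four replicates of at least 40 percent at the single tested concentration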
HIF-1a counter: HIF-1a inhibition counter-screen for HIF-2a hits. AID 651589. 72% of 1,800 active. shares compounds with HIF-2a inh. inhibition, % at 18.8 µM. MiaPaCa-2 HIF-1a luciferase reporter, desferoxamine, overnight;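 active = mean inhibition of the reporter signal across four replicates at the single tested dose of 50% or more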
Starred values were filed as active, the others as inactive.

Screening COc1ccc(NC(=O)/C(C#N)=C\c2ccc(Br)o2)cc1 returned TRPM1 prom inh -74, HIF-2a inh -146, CF NFkB inh 1, CHOP inhibitor -57, KKLEB cytotox -5 and Peg3 promoter -114.
Screening COCCCn1nnnc1SCC(=O)Nc1nc2ccccc2s1 returned TRPM1 prom inh -15, HIF-2a inh -5, CF NFkB inh 5, KKLEB cytotox -2 and Peg3 promoter 2.
Screening O=[N+]([O-])c1ccc(C=CC=Cc2ccccc2)cc1 returned HIF-2a inh -241, CF NFkB inh -47, KKLEB cytotox 11 and Peg3 promoter -255.
`CC(C)(C)N(Cc1ccc2c(c1)OCO2)C(=O)/C=C\S(=O)c1ccccc1` (stereo not given) gave TRPM1 prom inh 90*, HIF-2a inh 69*, CF NFkB inh 43, KKLEB cytotox -19, Peg3 promoter 99*, HIF-2a conf 54* and HIF-1a counter 80*.
`COc1ccccc1-c1cc(C(F)(F)F)nc(N2CCCC2)n1` gave TRPM1 prom inh 0, HIF-2a inh 0, CF NFkB inh 2, CHOP inhibitor 28, KKLEB cytotox 1 and Peg3 promoter 18.
CCN1CCN(CCNC(=O)c2ccc(/C=C3/Sc4ccccc4N(Cc4cccc(Cl)c4)C3=O)cc2)CC1 was read as TRPM1 prom inh 68*, HIF-2a inh 17, CF NFkB inh 21, CHOP inhibitor 33, KKLEB cytotox -29, Peg3 promoter 97* and Mdm2 MdmX conf 102*.
Screening CC1=C(C(=O)N2CCCCCC2)CC(CC(=O)NC2CCCC2)C(=O)N1Cc1ccc(C(C)(C)C)cc1 (stereo not given) returned HIF-2a inh -20.
For CCS(=O)(=O)N1CCN(c2ccc(C(=O)NC34CC5CC(CC(C5)C3)C4)cc2[N+](=O)[O-])CC1 the results were TRPM1 prom inh -1, HIF-2a inh 19, CF NFkB inh 14, CHOP inhibitor 11, KKLEB cytotox -16 and Peg3 promoter 0.
For CCOC(=O)c1cnc2c(-c3ccccc3)c(C)nn2c1N the results were TRPM1 prom inh -55, HIF-2a inh -78, CF NFkB inh -18, CHOP inhibitor 32, KKLEB cytotox 11 and Peg3 promoter -76.
For Cc1ccc(-c2csc3ncnc(Sc4nnc(CN5CCCCCC5=O)o4)c23)cc1 the results were TRPM1 prom inh 85*, HIF-2a inh 94*, CF NFkB inh 93*, KKLEB cytotox 9, Peg3 promoter 106*, HIF-2a conf 100* and HIF-1a counter 104*.
Screening N=C1SCC(=O)N1c1ccccc1Cl returned TRPM1 prom inh 8, HIF-2a inh 15, CF NFkB inh 5, KKLEB cytotox 5 and Peg3 promoter 12.
Screening C[C@H](NC(=O)C1CC(=O)N(c2ccc3c(c2)OCO3)C1)C(=O)NC1CCCCC1 (stereo not given in full) returned TRPM1 prom inh 6, HIF-2a inh 8, CF NFkB inh -40, KKLEB cytotox 5 and Peg3 promoter 0.
`CCSc1ccc(-c2cc(NC=O)c3ncc(-c4cccc(C(=O)NCCN(C)C)c4)n3c2)cc1` gave HIF-2a inh 92*, CF NFkB inh -30, KKLEB cytotox -2, Peg3 promoter 89*, HIF-2a conf -9 and HIF-1a counter 101*.
Screening COC(=O)c1cc(=O)n(Cc2ccc3c(c2)OCO3)c(=Nc2ccc(F)c(Cl)c2)s1 returned TRPM1 prom inh 11, HIF-2a inh 53*, CF NFkB inh 44, CHOP inhibitor -30, KKLEB cytotox -15, Peg3 promoter 57*, HIF-2a conf 6 and HIF-1a counter 59*.
`CCC(C)n1nnc2c(=O)oc3ccccc3c21` (stereo not given) gave TRPM1 prom inh 7, HIF-2a inh 18, CF NFkB inh 10, CHOP inhibitor 10, KKLEB cytotox 3 and Peg3 promoter 10.
Cc1csc(NC(=O)CCc2c(C)nc3cc(-c4ccc(Cl)cc4)nn3c2C)n1 was read as TRPM1 prom inh 54, HIF-2a inh 81*, CF NFkB inh 1, CHOP inhibitor 88*, KKLEB cytotox -5, Peg3 promoter -4, HIF-2a conf 92* and HIF-1a counter 54*.
`CC[C@@H](C)[C@H](CN[C@H](CNC)C(C)C)NC[C@@H](C)c1ccc(CC(C)C)cc1` gave TRPM1 prom inh 100*, HIF-2a inh -1, CF NFkB inh 3, KKLEB cytotox -10, Peg3 promoter 99* and Mdm2 MdmX conf 103*.
`N#CC1c2ccccc2C=CN1C(=O)N(c1ccccc1)c1ccccc1` (stereo not given) gave TRPM1 prom inh 24, HIF-2a inh 77*, CF NFkB inh 45, KKLEB cytotox 6, Peg3 promoter 47, HIF-2a conf 6 and HIF-1a counter 108*.
O=C(NCc1cccnc1)/C(=C/c1ccc(-c2ccc(Cl)cc2)o1)S(=O)(=O)c1ccccc1 was read as TRPM1 prom inh 93*, HIF-2a inh 90*, CF NFkB inh 73*, CHOP inhibitor 104*, KKLEB cytotox -54*, Peg3 promoter 101*, Mdm2 MdmX conf 102*, HIF-2a conf 99* and HIF-1a counter 104*.
Screening COc1ccc(OC)c(C(=O)/C=C/c2ccccc2C(F)(F)F)c1 returned TRPM1 prom inh 15, HIF-2a inh 74*, CF NFkB inh -4, CHOP inhibitor 10, KKLEB cytotox -14, Peg3 promoter 102*, HIF-2a conf 26 and HIF-1a counter 105*.
CC(C)(C)c1ccc(C(=O)Nc2sc3c(c2C(=O)O)CCC3)cc1 was read as TRPM1 prom inh 66*, HIF-2a inh 96*, CF NFkB inh -8, CHOP inhibitor 35, KKLEB cytotox 3, Peg3 promoter 24, HIF-2a conf 96* and HIF-1a counter 75*.
